Among the data in PubChem BioAssay (EPA / NIEHS) are AC50 and outcome values, retold here.

As a reminder, the AC50 is the concentration at which the activity in the assay is half-maximal.

Inconclusive results are not listed. The source made the active and inactive calls. How the source made its calls: active means hit-call score of the fitted dose curve at least 0.9, where 1 is the maximum; inconclusive means response in the unintended direction; inactive means score below 0.9.

A short description of this assay: STM_H9_NormalizedViability: Cytotoxicity Assessment at 120 hours in the Stemina devTOX quickPredict H9 human embryonic stem cell (hESC)-based Assay (AID 2283784). Here is the method: STM_H9_viability utilizes undifferentiated H9 cells to measure cell viability.STM_H9_NormalizedViability is a component calculated in the STM_H9_viability assay. It measures cell viability using background corrected relative fluorescence units (RFU) value from the CellTiterFluor Assay normalized to the value of the 0.1% DMSO neutral control treatment (by 96-well plate)Data from the assay component STM_H9_Viability was analyzed at the assay endpoint STM_H9_Viability_Norm in the positive analysis fitting direction relative to DMSO as the negative control and baseline of activity. Using a type of viability reporter, loss-of-signal activity can be used to understand viability.
H9 hESCs maintained in a pluripotent state were exposed to test compound for 72h with chemical replenishment with media replacement every 24h. Cell-conditioned media from the final 24-h treatment period was collected for analysis of the targeted biomarker, and cell viability of the corresponding cell layer was assessed. The chemical library was tested in blinded fashion. Each test plate included 1uM Methotrexate (MTX; Selleck Chemicals, Houston, Texas) as a positive reference, 5 nM MTX as a negative reference, 0.1% DMSO as the neutral (vehicle) control, and sample-level media blanks.H9 cell-conditioned media from the final 24-h treatment period was collected for analysis of the targeted biomarker and cell viability was measured from the corresponding cell layer. Cell viability was measured using the CellTiter-Fluor assay (Promega, Madison, Wisconsin) based on proteolytic cleavage of a substrate to fluorescent signal proportional to the number of living cells. The cell viability Relative Fluorescence Unit (RFU) was background corrected and normalized to mean RFU of the neutral control (0.1% DMSO). The collected H9-cell-conditioned media samples were processed for targeted biomarker analysis as described (Palmer et al., 2013). Briefly, spent media samples were deproteinized (40% acetonitrile) and processed for UPLC-HRMS. Data acquisition was performed using 4 separate UPLC-HRMS systems, consisting of an Agilent 1290 Infinity LC system (Agilent Technologies) interfaced with an Agilent high-resolution mass spectrometer (models G6520A, G6520B, G6530A, and G6224A). A Waters Acquity UPLC BEH Amide column (2.1mm x 50mm, 1.7lm particle size; Waters, Milford, Massachusetts) maintained at 40C was applied for separation of metabolites using a 6.5min solvent gradient with 0.1% formic acid in water and 0.1% formic acid in acetonitrile (1.0ml/min flow rate). Data were acquired using MassHunter Acquisition software (version B 04.00, Agilent Technologies). The extracted ion chromatogram (EIC) areas for ORN, CYSS, and their respective spike-in C13-standards were determined using the Agilent MassHunter Quantitative Analysis software, version B.05.00 or newer (Agilent Technologies), and data were normalized as described in Palmer et al. (2017).
As for `CCc1ccc(CCOc2ccc(CC3SC(=O)NC3=O)cc2)nc1` (configuration not stated), the AC50 is 55.8 µM (active).
In the case of `C#C[C@]1(O)CC[C@H]2[C@@H]3CCC4=CC(=O)CC[C@@H]4[C@H]3CC[C@@]21C`, the AC50 is 82 µM (active).
Take `Nc1cccc2c(N)cccc12`: the outcome was inactive.
With `CCCCCCCCCCCCc1ccccc1S(=O)(=O)O`, the outcome was inactive.
Consider `c1ccc2c(c1)ccc1ccccc12`, for which the AC50 is 79.9 µM (active).
In the case of `COc1ccc([N+](=O)[O-])cc1N`, the result was inactive.
`Cc1cc(CCN2CCN(c3nsc4ccccc34)CC2)cc2c1NC(=O)CC2(C)C`: the AC50 was 6.3 µM (active).
Turning to `CN1CCN(c2ccccc2/C=C2\SCCN(c3ccc(Cl)c(Cl)c3)C2=O)CC1`, the result was inactive.
Same read-out and setting: under `CN1CCC[C@H]1c1cccnc1` stands “inactive”.
Still for that read-out and setting: for `N#C[C@@H]1CC(F)(F)CN1C(=O)CNC1CC2CCC(C1)N2c1ncccn1` (some centres not stated) the value was “inactive”.
As for `C[C@@H]1C[C@H]2[C@@H]3CCC4=CC(=O)C=C[C@]4(C)[C@@]3(F)[C@@H](O)C[C@]2(C)[C@@]1(O)C(=O)COP(=O)(O)O`, the AC50 is 15.2 µM (active).
Regarding `CCN(CC)CCNc1ccc(CNC=O)c2sc3ccc(OC)cc3c(=O)c12`, the AC50 is 8.22 µM (active).
